Laboratory results reported in PubChem BioAssay (NCATS).
Unmarked numbers belong to inactive results. Records with an inconclusive call do not appear. Calls of active or inactive are those of the source. Calls follow the shape of the dose curve; as a rule, active = well fitted curve in the direction sought with a large enough effect; inconclusive = small, poorly fitted or top-dose-only effect, or another doubt; inactive = no such curve, though single readings can be large; an effect the other way counts as inactive or inconclusive.

Tested on: not listed separately
Experiment: qHTS of Trypanosoma Brucei Inhibitors: LOPAC Validation (AID 624147)
Conditions: purified enzyme assay, luminescence, 45 min; series mostly up to 57.5 µM; activity change, negative = inhibition: at the top concentration
How it was run: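 TbPYK + substrate in 50 mM TEA pH 7.2, 100 mM KCl, 10 mM MgCl2, 0.05% BSA, 0.01% Tween-20; cpd pinned; ADP 130 uM final; 45 min RT; Kinase-Glo Plus 10 min; luminescence endpoint.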
Also: 0% is about no effect.

SMILES | activity change, negative = inhibition [%] | outcome
C[C@](N)(Cc1ccc(O)cc1)C(=O)O | -9.75 | 
CCN(CC)CCCC(C)Nc1c2ccc(Cl)cc2nc2ccc(OC)cc12 (stereo not drawn) | -11 | 
CC(C)(C(=O)O)c1ccc(C(O)CCCN2CCC(C(O)(c3ccccc3)c3ccccc3)CC2)cc1 (stereo not drawn) | 3.2 | 
CC(C)(C)c1onc(OCP(=O)(O)O)c1CC(N)C(=O)O (stereo not drawn) |  | inactive
N=c1c[n+](N2CCOCC2)[n-]o1 | -4.4 | 
C[C@]12C[C@H](O)[C@H]3[C@@H](CCC4=CC(=O)CC[C@@]43C)[C@@H]1CC[C@@H]2C(=O)CO | -4.84 | 
C=Cc1c(C)c2cc3[nH]c(cc4nc(cc5nc(cc1[nH]2)C(C)=C5CCC(=O)O)C(CCC(=O)O)=C4C)c(C)c3C=C | -16.3 | 
CCN(CC)CCNC(=O)c1cc(Cl)c(N)cc1OC | -10.9 | 
NC(N)=NCCC[C@H](N)C(=O)O | -7.73 | 
CN1CCN(C2Cc3ccccc3Sc3ccc(Cl)cc32)CC1 (stereo not drawn) | -6.29 | 
CN(C)CCOC(C)(c1ccccc1)c1ccccn1 (stereo not drawn) | -8.55 | 
CNC(=O)Oc1ccc2c(c1)[C@]1(C)CCN(C)[C@@H]1N2C | -6.95 | 
NC1CCN(c2cccc(Cl)n2)CC1 | -6.29 | 
CCN(CC)C(C)CN1c2ccccc2Sc2ccccc21 (stereo not drawn) | -23.7 | 
CNCCC(Oc1ccc(C(F)(F)F)cc1)c1ccccc1 (stereo not drawn) | -9.65 | 
CC1=C(CC(=O)O)c2cc(F)ccc2/C1=C\c1ccc(S(C)(=O)=O)cc1 | -14.7 | 
CC(C)C(=O)c1c(C(C)C)nn2ccccc12 | -6.18 | 
COCCOC(=O)C1=C(C)NC(C)=C(C(=O)OC/C=C/c2ccccc2)C1c1cccc([N+](=O)[O-])c1 (stereo not drawn) | -12.9 | 
CCCn1cnc2c1c(=O)n(CCCCC(C)=O)c(=O)n2C | -5.26 | 
O=C1N=C(O)CN1/N=C/c1ccc(-c2ccc([N+](=O)[O-])cc2)o1 | -5.21 | 
Cc1cc(N)c2ccccc2[n+]1CCCCCCCCCC[n+]1c(C)cc(N)c2ccccc21 | -6.42 | 
OCc1cc(C(O)CNCCCCCCOCCCCc2ccccc2)ccc1O (stereo not drawn) | -12.1 | 
CN(C)CCCN1c2ccccc2Sc2ccc(Cl)cc21 | -5.71 | 
CCCCCCCCCCCCCCCC(=O)NCCO | 1.81 | 
CC(C)(C)[C@]1(O)CCN2C[C@H]3c4ccccc4CCc4cccc(c43)[C@@H]2C1 |  | inactive
C#CCN(C)Cc1ccccc1 | -16.7 | 

Biological target: Glucagon-like peptide 1 receptor (Homo sapiens) (UniProt P43220)
Experiment: qHTS of GLP-1 Receptor Agonists: LOPAC Validation (AID 624148);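 also: higher luminescence signal means agonism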
Conditions: GLP-1R agonist cell assay; series mostly up to 46.1 µM; activation: at the top concentration
How it was run: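 HEK293 cells stably co-expressing a cAMP-responsive luciferase reporter and a hypersensitive GLP-1R were plated 12 h at 37 °C and exposed to compounds for 4-6 hr at 37 °C, 5% CO2. Luminescence was read 12 min after adding detection reagent.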

Glucagon-like peptide 1 receptor (Homo sapiens), sequence (P43220 whole entry, looked up): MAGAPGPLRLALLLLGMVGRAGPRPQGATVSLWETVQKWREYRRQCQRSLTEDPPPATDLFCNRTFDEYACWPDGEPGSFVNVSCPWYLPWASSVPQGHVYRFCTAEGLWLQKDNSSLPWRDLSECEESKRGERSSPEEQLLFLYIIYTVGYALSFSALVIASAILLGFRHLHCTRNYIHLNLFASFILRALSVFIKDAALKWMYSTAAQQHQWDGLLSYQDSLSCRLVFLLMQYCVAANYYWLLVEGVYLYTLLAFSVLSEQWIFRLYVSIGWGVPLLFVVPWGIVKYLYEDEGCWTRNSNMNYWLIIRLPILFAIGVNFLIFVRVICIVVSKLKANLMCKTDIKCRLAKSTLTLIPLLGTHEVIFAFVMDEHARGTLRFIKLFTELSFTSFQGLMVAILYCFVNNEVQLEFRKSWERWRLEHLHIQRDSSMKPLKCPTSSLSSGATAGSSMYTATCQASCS

SMILES | activation [%] | outcome
C[C@](N)(Cc1ccc(O)cc1)C(=O)O | 3.49 | 
CCN(CC)CCCC(C)Nc1c2ccc(Cl)cc2nc2ccc(OC)cc12 (stereo not drawn) | -1.11 | 
CC(C)(C(=O)O)c1ccc(C(O)CCCN2CCC(C(O)(c3ccccc3)c3ccccc3)CC2)cc1 (stereo not drawn) | 5.46 | 
CC(C)(C)c1onc(OCP(=O)(O)O)c1CC(N)C(=O)O (stereo not drawn) |  | inactive
N=c1c[n+](N2CCOCC2)[n-]o1 | -1.64 | 
C[C@]12C[C@H](O)[C@H]3[C@@H](CCC4=CC(=O)CC[C@@]43C)[C@@H]1CC[C@@H]2C(=O)CO | 0.491 | 
C=Cc1c(C)c2cc3[nH]c(cc4nc(cc5nc(cc1[nH]2)C(C)=C5CCC(=O)O)C(CCC(=O)O)=C4C)c(C)c3C=C | 0.579 | 
CCN(CC)CCNC(=O)c1cc(Cl)c(N)cc1OC | -1.72 | 
NC(N)=NCCC[C@H](N)C(=O)O | -2.01 | 
CN1CCN(C2Cc3ccccc3Sc3ccc(Cl)cc32)CC1 (stereo not drawn) | 9.04 | 
CN(C)CCOC(C)(c1ccccc1)c1ccccn1 (stereo not drawn) | 0.907 | 
CNC(=O)Oc1ccc2c(c1)[C@]1(C)CCN(C)[C@@H]1N2C | -1.64 | 
NC1CCN(c2cccc(Cl)n2)CC1 | -1.67 | 
CCN(CC)C(C)CN1c2ccccc2Sc2ccccc21 (stereo not drawn) | -0.616 | 
CNCCC(Oc1ccc(C(F)(F)F)cc1)c1ccccc1 (stereo not drawn) | -1.09 | 
CC1=C(CC(=O)O)c2cc(F)ccc2/C1=C\c1ccc(S(C)(=O)=O)cc1 | -1.43 | 
CC(C)C(=O)c1c(C(C)C)nn2ccccc12 | 11.3 | 
COCCOC(=O)C1=C(C)NC(C)=C(C(=O)OC/C=C/c2ccccc2)C1c1cccc([N+](=O)[O-])c1 (stereo not drawn) | 7.06 | 
CCCn1cnc2c1c(=O)n(CCCCC(C)=O)c(=O)n2C | 7.92 | 
O=C1N=C(O)CN1/N=C/c1ccc(-c2ccc([N+](=O)[O-])cc2)o1 | -1.34 | 
Cc1cc(N)c2ccccc2[n+]1CCCCCCCCCC[n+]1c(C)cc(N)c2ccccc21 | -0.24 | 
OCc1cc(C(O)CNCCCCCCOCCCCc2ccccc2)ccc1O (stereo not drawn) | 46.8 | 
CN(C)CCCN1c2ccccc2Sc2ccc(Cl)cc21 | 7.8 | 
CCCCCCCCCCCCCCCC(=O)NCCO | -1.77 | 
CC(C)(C)[C@]1(O)CCN2C[C@H]3c4ccccc4CCc4cccc(c43)[C@@H]2C1 |  | inactive
C#CCN(C)Cc1ccccc1 | -0.959 | 

Tested on: not listed separately
Experiment: qHTS of Nrf2 Activators: LOPAC Validation (AID 624149)
Conditions: Nrf2/ARE reporter cell assay; series mostly up to 46.1 µM; activation: at the top concentration
How it was run: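 Cells (AREc32_Fluc) are plated at 1000 per well in OPTI-MEM containing 5% FBS and left overnight. Compounds are pinned in and incubated 24 hr at 37 deg C, and firefly luciferase is detected with Steady-Glo.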

SMILES | activation [%] | outcome
C[C@](N)(Cc1ccc(O)cc1)C(=O)O | -0.0647 | 
CCN(CC)CCCC(C)Nc1c2ccc(Cl)cc2nc2ccc(OC)cc12 (stereo not drawn) | 15.7 | 
CC(C)(C(=O)O)c1ccc(C(O)CCCN2CCC(C(O)(c3ccccc3)c3ccccc3)CC2)cc1 (stereo not drawn) | -1.2 | 
CC(C)(C)c1onc(OCP(=O)(O)O)c1CC(N)C(=O)O (stereo not drawn) |  | inactive
N=c1c[n+](N2CCOCC2)[n-]o1 | -1.87 | 
C[C@]12C[C@H](O)[C@H]3[C@@H](CCC4=CC(=O)CC[C@@]43C)[C@@H]1CC[C@@H]2C(=O)CO | -2.35 | 
C=Cc1c(C)c2cc3[nH]c(cc4nc(cc5nc(cc1[nH]2)C(C)=C5CCC(=O)O)C(CCC(=O)O)=C4C)c(C)c3C=C | -1.19 | 
CCN(CC)CCNC(=O)c1cc(Cl)c(N)cc1OC | -2.01 | 
NC(N)=NCCC[C@H](N)C(=O)O | -2.1 | 
CN1CCN(C2Cc3ccccc3Sc3ccc(Cl)cc32)CC1 (stereo not drawn) | 5.8 | 
CN(C)CCOC(C)(c1ccccc1)c1ccccn1 (stereo not drawn) | -1.94 | 
CNC(=O)Oc1ccc2c(c1)[C@]1(C)CCN(C)[C@@H]1N2C | -1.69 | 
NC1CCN(c2cccc(Cl)n2)CC1 | 1.18 | 
CCN(CC)C(C)CN1c2ccccc2Sc2ccccc21 (stereo not drawn) | -1.74 | 
CNCCC(Oc1ccc(C(F)(F)F)cc1)c1ccccc1 (stereo not drawn) | 5.8 | 
CC1=C(CC(=O)O)c2cc(F)ccc2/C1=C\c1ccc(S(C)(=O)=O)cc1 | 0.927 | 
CC(C)C(=O)c1c(C(C)C)nn2ccccc12 | -2.06 | 
COCCOC(=O)C1=C(C)NC(C)=C(C(=O)OC/C=C/c2ccccc2)C1c1cccc([N+](=O)[O-])c1 (stereo not drawn) | 1.02 | 
CCCn1cnc2c1c(=O)n(CCCCC(C)=O)c(=O)n2C | -2.23 | 
O=C1N=C(O)CN1/N=C/c1ccc(-c2ccc([N+](=O)[O-])cc2)o1 | -2.25 | 
Cc1cc(N)c2ccccc2[n+]1CCCCCCCCCC[n+]1c(C)cc(N)c2ccccc21 | -1.25 | 
OCc1cc(C(O)CNCCCCCCOCCCCc2ccccc2)ccc1O (stereo not drawn) | -1.28 | 
CN(C)CCCN1c2ccccc2Sc2ccc(Cl)cc21 | -1.11 | 
CCCCCCCCCCCCCCCC(=O)NCCO | -2.21 | 
CC(C)(C)[C@]1(O)CCN2C[C@H]3c4ccccc4CCc4cccc(c43)[C@@H]2C1 |  | inactive
C#CCN(C)Cc1ccccc1 | -1.05 | 
